Experimental findings from article PMC7862700, “An all-to-all approach to the identification of sequence-specific readers for epigenetic DNA modifications on cytosine” are described below.

Holding throughout (assay): DAPPL (digital affinity profiling via proximity ligation, sequencing); 10 mM Tris-HCl pH 7.5, 50 mM NaCl, 1 mM DTT, 4% glycerol, room temperature, 30 min; GST-TFs on glutathione beads, 16-mer random dsDNA library, 0.1% formaldehyde crosslink after washing; high values mean tight binding
Holding throughout (conditions): protein: recombinant; tags: N-terminal GST; dsDNA, one strand shown

One experiment has as its target T1, FLI1 (Homo sapiens, UniProt Q01543 1-452).
T1 sequence: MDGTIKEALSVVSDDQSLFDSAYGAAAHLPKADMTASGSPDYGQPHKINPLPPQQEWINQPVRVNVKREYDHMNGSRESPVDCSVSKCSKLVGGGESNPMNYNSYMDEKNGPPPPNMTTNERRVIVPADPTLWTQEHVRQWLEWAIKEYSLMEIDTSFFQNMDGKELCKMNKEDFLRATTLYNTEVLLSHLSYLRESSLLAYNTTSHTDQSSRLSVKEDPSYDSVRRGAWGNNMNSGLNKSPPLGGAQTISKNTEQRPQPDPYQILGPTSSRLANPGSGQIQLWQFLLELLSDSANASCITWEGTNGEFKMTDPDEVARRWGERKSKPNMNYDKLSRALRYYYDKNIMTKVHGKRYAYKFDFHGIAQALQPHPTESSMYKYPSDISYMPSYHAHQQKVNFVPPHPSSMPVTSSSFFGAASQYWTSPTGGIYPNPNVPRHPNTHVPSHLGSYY
Put shortly:
(§1)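 Binding signal is each hexamer's read frequency for a factor divided by its frequency in the tag-only sample. The factors were GST-fused human transcription factors from yeast, captured on glutathione beads, DNA-barcoded and pooled with that sample. Pools were incubated with 200 nmole of a random double-stranded 16-mer DNA library in Tris/NaCl/DTT/glycerol buffer at room temperature for 30 min, then washed, crosslinked with 0.1% formaldehyde, proximity-ligated with BsaI/T4 ligase (1 h, 37 °C), PCR-amplified and sequenced on an Illumina NextSeq500.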

The target in another experiment is T2, ELK1 (Homo sapiens, UniProt P19419 1-428).
T2 sequence: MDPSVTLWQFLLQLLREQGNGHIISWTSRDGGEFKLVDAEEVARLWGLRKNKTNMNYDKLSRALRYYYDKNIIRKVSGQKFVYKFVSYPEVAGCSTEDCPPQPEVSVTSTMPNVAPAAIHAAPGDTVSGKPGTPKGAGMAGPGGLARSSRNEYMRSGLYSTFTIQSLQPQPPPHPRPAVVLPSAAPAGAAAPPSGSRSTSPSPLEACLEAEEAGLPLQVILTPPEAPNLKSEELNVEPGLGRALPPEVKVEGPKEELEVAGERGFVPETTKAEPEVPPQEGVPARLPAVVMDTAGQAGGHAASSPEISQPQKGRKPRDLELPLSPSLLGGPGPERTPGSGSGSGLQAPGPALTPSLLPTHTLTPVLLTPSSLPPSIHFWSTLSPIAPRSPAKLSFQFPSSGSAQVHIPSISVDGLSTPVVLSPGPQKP
A digest of the protocol:
as §1

The next experiment deals with T3, GABPA (Homo sapiens, UniProt Q06546 1-454).
T3 sequence: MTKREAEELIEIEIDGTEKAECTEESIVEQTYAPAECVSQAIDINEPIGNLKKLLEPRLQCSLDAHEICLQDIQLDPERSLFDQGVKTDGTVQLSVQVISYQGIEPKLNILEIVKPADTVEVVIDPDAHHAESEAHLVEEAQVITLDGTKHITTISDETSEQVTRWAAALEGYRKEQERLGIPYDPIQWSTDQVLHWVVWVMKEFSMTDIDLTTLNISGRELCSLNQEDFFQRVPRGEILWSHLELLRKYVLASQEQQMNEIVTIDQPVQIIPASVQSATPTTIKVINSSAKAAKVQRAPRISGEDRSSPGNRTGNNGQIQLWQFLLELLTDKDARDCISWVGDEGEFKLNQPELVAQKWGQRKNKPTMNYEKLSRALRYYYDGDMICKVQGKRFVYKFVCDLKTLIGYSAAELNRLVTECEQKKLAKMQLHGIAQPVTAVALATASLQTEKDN
A digest of the protocol: as §1

A further experiment deals with T4, ERG (Homo sapiens, UniProt P11308 1-479).
T4 sequence: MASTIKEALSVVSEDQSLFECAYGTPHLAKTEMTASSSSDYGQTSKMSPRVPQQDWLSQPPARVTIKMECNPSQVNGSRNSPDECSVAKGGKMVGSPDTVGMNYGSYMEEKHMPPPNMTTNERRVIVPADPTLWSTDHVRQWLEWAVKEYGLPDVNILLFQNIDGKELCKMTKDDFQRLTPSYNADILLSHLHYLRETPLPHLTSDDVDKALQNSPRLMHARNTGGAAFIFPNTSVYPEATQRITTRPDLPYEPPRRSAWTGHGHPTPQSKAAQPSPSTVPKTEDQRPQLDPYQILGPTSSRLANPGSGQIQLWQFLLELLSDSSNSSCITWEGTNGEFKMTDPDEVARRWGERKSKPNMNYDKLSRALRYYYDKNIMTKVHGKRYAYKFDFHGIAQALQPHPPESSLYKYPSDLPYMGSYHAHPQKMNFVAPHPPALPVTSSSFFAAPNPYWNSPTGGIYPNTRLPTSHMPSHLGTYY
Put shortly: as §1

A further experiment has as its target ELF1 (Homo sapiens, UniProt P32519 1-619). Put shortly: as §1
The target in a further experiment is T5, EHF (Homo sapiens, UniProt Q9NZC4 1-300).
T5 sequence: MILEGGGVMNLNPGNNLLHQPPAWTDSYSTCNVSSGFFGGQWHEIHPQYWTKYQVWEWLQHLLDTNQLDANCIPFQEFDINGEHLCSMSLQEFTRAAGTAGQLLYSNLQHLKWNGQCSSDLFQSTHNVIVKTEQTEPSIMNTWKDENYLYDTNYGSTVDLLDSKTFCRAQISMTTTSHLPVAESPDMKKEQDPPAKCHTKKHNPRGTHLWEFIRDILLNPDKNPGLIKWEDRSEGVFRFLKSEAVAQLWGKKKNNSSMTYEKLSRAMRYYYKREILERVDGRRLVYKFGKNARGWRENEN
A digest of the protocol: as §1

The target in a further experiment is SPI1 (Homo sapiens, UniProt P17947 1-270). A digest of the protocol: as §1
A further experiment concerns the target SPIB (Homo sapiens, UniProt Q01892 1-262). A digest of the protocol:
as §1

Another experiment concerns the target T6, ELK3 (Homo sapiens, UniProt P41970 1-407).
T6 sequence: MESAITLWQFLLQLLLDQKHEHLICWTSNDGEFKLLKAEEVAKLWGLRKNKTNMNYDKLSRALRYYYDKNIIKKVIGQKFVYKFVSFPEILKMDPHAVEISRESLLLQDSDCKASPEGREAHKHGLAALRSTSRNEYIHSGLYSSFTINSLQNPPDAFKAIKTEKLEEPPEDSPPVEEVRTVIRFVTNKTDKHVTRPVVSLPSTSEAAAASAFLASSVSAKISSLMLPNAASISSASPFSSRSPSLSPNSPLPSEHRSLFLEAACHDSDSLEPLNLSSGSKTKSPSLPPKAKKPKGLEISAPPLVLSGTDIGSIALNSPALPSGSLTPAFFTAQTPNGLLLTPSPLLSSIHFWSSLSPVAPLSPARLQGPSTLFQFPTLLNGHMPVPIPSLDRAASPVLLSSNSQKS
A digest of the protocol:
as §1

Chain of SPIB (Q01892 whole entry): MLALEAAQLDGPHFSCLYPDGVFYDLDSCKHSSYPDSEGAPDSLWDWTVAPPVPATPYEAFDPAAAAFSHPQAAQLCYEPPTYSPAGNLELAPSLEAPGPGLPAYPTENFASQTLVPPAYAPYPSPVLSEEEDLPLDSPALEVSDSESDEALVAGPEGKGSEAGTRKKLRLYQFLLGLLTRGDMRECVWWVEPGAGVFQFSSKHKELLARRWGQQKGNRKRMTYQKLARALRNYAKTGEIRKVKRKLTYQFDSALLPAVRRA
Chain of ELF1 (P32519 whole entry): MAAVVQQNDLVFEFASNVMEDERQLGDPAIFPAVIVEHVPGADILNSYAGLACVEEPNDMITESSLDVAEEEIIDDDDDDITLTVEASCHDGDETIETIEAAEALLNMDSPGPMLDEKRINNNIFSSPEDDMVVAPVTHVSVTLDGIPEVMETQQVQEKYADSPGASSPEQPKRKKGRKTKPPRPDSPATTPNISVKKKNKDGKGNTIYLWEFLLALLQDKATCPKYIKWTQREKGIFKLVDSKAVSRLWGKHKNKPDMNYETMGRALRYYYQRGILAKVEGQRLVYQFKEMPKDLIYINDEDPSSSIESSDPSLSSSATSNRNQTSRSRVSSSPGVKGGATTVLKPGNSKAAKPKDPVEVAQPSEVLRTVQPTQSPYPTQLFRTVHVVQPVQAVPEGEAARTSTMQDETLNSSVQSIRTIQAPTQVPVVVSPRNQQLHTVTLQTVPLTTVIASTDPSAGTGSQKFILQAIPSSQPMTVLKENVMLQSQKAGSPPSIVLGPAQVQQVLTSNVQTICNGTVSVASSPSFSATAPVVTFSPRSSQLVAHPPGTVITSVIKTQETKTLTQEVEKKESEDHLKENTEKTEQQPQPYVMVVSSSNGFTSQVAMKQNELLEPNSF

Turning to TCTCGT, the binding signal was 1.34 fold enrichment (6-mer frequency, TF over GST control) with FLI1; 1.11 fold enrichment (6-mer frequency, TF over GST control) with ELK1; 1.15 fold enrichment (6-mer frequency, TF over GST control) with GABPA; 1.11 fold enrichment (6-mer frequency, TF over GST control) with ERG; 1.24 fold enrichment (6-mer frequency, TF over GST control) with ELF1; 1.22 fold enrichment (6-mer frequency, TF over GST control) with EHF. Moreover, the binding signal is 1.24 fold enrichment (6-mer frequency, TF over GST control) with SPI1; 1.3 fold enrichment (6-mer frequency, TF over GST control) with SPIB; 1.19 fold enrichment (6-mer frequency, TF over GST control) with ELK3.

For CGATCT, the binding signal with FLI1 was 1.37 fold enrichment (6-mer frequency, TF over GST control); with ELK1, 1.25 fold enrichment (6-mer frequency, TF over GST control); in the experiment with GABPA it was 1.29 fold enrichment (6-mer frequency, TF over GST control); with ERG it was 1.28 fold enrichment (6-mer frequency, TF over GST control); with ELF1, 1.3 fold enrichment (6-mer frequency, TF over GST control); with EHF, 1.32 fold enrichment (6-mer frequency, TF over GST control). In addition, the binding signal is 1.22 fold enrichment (6-mer frequency, TF over GST control) with SPI1; 1.3 fold enrichment (6-mer frequency, TF over GST control) in the experiment with SPIB; 1.3 fold enrichment (6-mer frequency, TF over GST control) in the experiment with ELK3.

Take TGTAAT: the binding signal with FLI1 was 1.27 fold enrichment (6-mer frequency, TF over GST control); with ELK1, 1.2 fold enrichment (6-mer frequency, TF over GST control); in the experiment with GABPA it was 1.2 fold enrichment (6-mer frequency, TF over GST control); with ERG, 1.2 fold enrichment (6-mer frequency, TF over GST control); in the experiment with ELF1, 1.18 fold enrichment (6-mer frequency, TF over GST control); with EHF it was 1.15 fold enrichment (6-mer frequency, TF over GST control). Besides, the binding signal in the experiment with SPI1 was 1.15 fold enrichment (6-mer frequency, TF over GST control); in the experiment with SPIB, 1.25 fold enrichment (6-mer frequency, TF over GST control); in the experiment with ELK3, 1.26 fold enrichment (6-mer frequency, TF over GST control).

For the sequence TATCGT, the binding signal is 1.18 fold enrichment (6-mer frequency, TF over GST control) with FLI1; 1.28 fold enrichment (6-mer frequency, TF over GST control) with ELK1; 1.04 fold enrichment (6-mer frequency, TF over GST control) with GABPA; 1.14 fold enrichment (6-mer frequency, TF over GST control) with ERG; 1.14 fold enrichment (6-mer frequency, TF over GST control) in the experiment with ELF1; 1.1 fold enrichment (6-mer frequency, TF over GST control) in the experiment with EHF. Moreover, the binding signal was 1.07 fold enrichment (6-mer frequency, TF over GST control) in the experiment with SPI1; 1.2 fold enrichment (6-mer frequency, TF over GST control) in the experiment with SPIB; 1.18 fold enrichment (6-mer frequency, TF over GST control) with ELK3.

With CTATTT, the binding signal with FLI1 was 1.7 fold enrichment (6-mer frequency, TF over GST control); in the experiment with ELK1, 1.67 fold enrichment (6-mer frequency, TF over GST control); with GABPA it was 1.74 fold enrichment (6-mer frequency, TF over GST control); in the experiment with ERG it was 1.77 fold enrichment (6-mer frequency, TF over GST control); with ELF1, 1.58 fold enrichment (6-mer frequency, TF over GST control); in the experiment with EHF it was 1.85 fold enrichment (6-mer frequency, TF over GST control). The binding signal with SPI1 was 1.76 fold enrichment (6-mer frequency, TF over GST control); in the experiment with SPIB, 1.81 fold enrichment (6-mer frequency, TF over GST control); in the experiment with ELK3 it was 1.85 fold enrichment (6-mer frequency, TF over GST control).

In the case of ACCTTA, the binding signal with FLI1 was 1.34 fold enrichment (6-mer frequency, TF over GST control); with ELK1 it was 1.24 fold enrichment (6-mer frequency, TF over GST control); with GABPA it was 1.19 fold enrichment (6-mer frequency, TF over GST control); with ERG it was 1.3 fold enrichment (6-mer frequency, TF over GST control); with ELF1, 1.2 fold enrichment (6-mer frequency, TF over GST control); in the experiment with EHF it was 1.24 fold enrichment (6-mer frequency, TF over GST control). For the same sequence, the binding signal is 1.24 fold enrichment (6-mer frequency, TF over GST control) in the experiment with SPI1; 1.21 fold enrichment (6-mer frequency, TF over GST control) in the experiment with SPIB; 1.13 fold enrichment (6-mer frequency, TF over GST control) with ELK3.

On to ACTTTA, for which the binding signal with FLI1 was 1.12 fold enrichment (6-mer frequency, TF over GST control); with ELK1, 1.26 fold enrichment (6-mer frequency, TF over GST control); in the experiment with GABPA, 1.29 fold enrichment (6-mer frequency, TF over GST control); with ERG it was 1.17 fold enrichment (6-mer frequency, TF over GST control); with ELF1, 1.21 fold enrichment (6-mer frequency, TF over GST control); in the experiment with EHF, 1.2 fold enrichment (6-mer frequency, TF over GST control). Besides, the binding signal is 1.33 fold enrichment (6-mer frequency, TF over GST control) with SPI1; 1.19 fold enrichment (6-mer frequency, TF over GST control) in the experiment with SPIB; 1.22 fold enrichment (6-mer frequency, TF over GST control) with ELK3.

For TTTCTC, the binding signal in the experiment with FLI1 is 1.64 fold enrichment (6-mer frequency, TF over GST control); with ELK1 it was 1.66 fold enrichment (6-mer frequency, TF over GST control); in the experiment with GABPA, 1.58 fold enrichment (6-mer frequency, TF over GST control); with ERG, 1.54 fold enrichment (6-mer frequency, TF over GST control); in the experiment with ELF1, 1.62 fold enrichment (6-mer frequency, TF over GST control); with EHF, 1.59 fold enrichment (6-mer frequency, TF over GST control). Further, the binding signal in the experiment with SPI1 is 1.7 fold enrichment (6-mer frequency, TF over GST control); with SPIB, 1.63 fold enrichment (6-mer frequency, TF over GST control); with ELK3 it was 1.46 fold enrichment (6-mer frequency, TF over GST control).
